The panel holds about 83,000 compounds, 20% with a hit somewhere; the sample as a whole holds those more often.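 The test compound was applied at a single concentration to cells in 96-well plates for 48 hours, and percent growth was recorded.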 Values without a mark were called inactive. Calls of active or inactive are those of the source. How the source made its calls: active means growth percent below 10; inactive means the rest.
What was measured:
Test in all cases: NCI-60 one-dose screen, 48 h (100 = growth as untreated, 0 = no growth, -100 = all killed)
Conditions in all cases: 10 µM unless noted
[1] = tested on: NCI-H23 lung
[2] = tested on: NCI-H226 lung
[3] = tested on: NCI-H322M lung
[4] = tested on: HOP-62 NSCLC
[5] = tested on: NCI-H460 lung
[6] = tested on: NCI-H522 lung
[7] = tested on: 786-0 renal
[8] = tested on: COLO 205 colon
[9] = tested on: DU-145 prostate
[10] = tested on: MALME-3M melanoma
[11] = tested on: MDA-MB-231 breast
[12] = tested on: RXF 393 renal
[13] = tested on: SF-268 CNS
[14] = tested on: SF-539 CNS
[15] = tested on: M14 melanoma
[16] = tested on: HCT-15 colon
[17] = tested on: A549/ATCC NSCLC
[18] = tested on: K-562 leukemia
[19] = tested on: SF-295 CNS
[20] = tested on: UACC-257 melanoma

SMILES	growth [1]	growth [2]	growth [3]	growth [4]	growth [5]	growth [6]	growth [7]	growth [8]	growth [9]	growth [10]	growth [11]	growth [12]	growth [13]	growth [14]	growth [15]	growth [16]	growth [17]	growth [18]	growth [19]	growth [20]
O=C(Cc1ccccn1)C(F)(F)C(F)(F)C(F)(F)F	104%	102%	116%	97.5%	111%	111%	104%	127%	112%	110%	102%	125%	125%	104%	110%	109%	–	–	–	–
CC/C(=C\c1ccc(N(C)C)cc1)c1ccncc1	63.3%	74.8%	94.6%	46.6%	14.3%	–	54.6%	36.1%	85%	9.47% (active)	51.6%	91.1%	71.7%	58.6%	29.6%	37.5%	43.5%	16.2%	49%	75%
CN1CCCC1c1cccnc1 (stereo not given)	2.54% (active)	96.4%	105%	113%	98.6%	17.3%	108%	105%	110%	128%	97.3%	–	111%	85.2%	119%	100%	–	106%	124%	–
CC(C)COCC(CN(Cc1ccccc1)c1ccccc1)N1CCCC1 (stereo not given)	60.7%	65.8%	78.8%	71.3%	43.8%	32.1%	68.2%	40.1%	70%	84.3%	29.5%	–	71.5%	78.5%	51.9%	55.7%	–	31.3%	63.6%	–
COc1ccc2c(c1)C(=O)/C(=C/c1cccc(OCC(=O)c3ccccc3)c1)CC2	87.4%	75.9%	108%	101%	113%	64.7%	87.6%	136%	–	97.6%	83.6%	–	91.8%	93.5%	92.2%	89.7%	–	33.4%	104%	91.7%
COc1cccc(CCC2C(=O)CCCC2=O)c1	103%	111%	102%	106%	117%	–	108%	99.5%	105%	115%	114%	134%	98.1%	98.8%	113%	108%	108%	109%	118%	108%
Nc1cc(Cl)c(S(N)(=O)=O)cc1S(N)(=O)=O	87.1%	92.8%	87.9%	111%	106%	68.8%	100%	109%	121%	84.5%	113%	–	113%	88.1%	108%	97.9%	–	104%	111%	–
O=c1[nH]c(=O)n(C2CC(O)C(CO)O2)cc1C(F)(F)F (stereo not given)	-5.01% (active)	57%	76%	33.1%	19.2%	-12% (active)	12.7%	69.2%	6.03% (active)	51.4%	102%	–	30.7%	8.46% (active)	15.8%	73.9%	–	62.4%	6.84% (active)	–
C[C@]12C[C@H](O)[C@H]3[C@@H](CCC4=CC(=O)CC[C@@]43C)[C@@H]1CC[C@@H]2C(=O)CO	11%	79.5%	105%	102%	103%	16%	101%	96%	108%	95.3%	80.5%	–	98.8%	89.3%	107%	92%	–	66.7%	126%	–
c1ccc(-n2nnnc2-c2cccc3ccccc23)cc1	52.1%	79.3%	30.2%	25.9%	9.98% (active)	–	24.7%	-17.8% (active)	7.52% (active)	34.8%	25.4%	-5.16% (active)	43.4%	-18.8% (active)	8.41% (active)	18.7%	34.5%	13%	1.28% (active)	57.5%
CCC(CCC(C)C1CCC2C3CC=C4CC(O)CCC4(C)C3CCC12C)C(C)C (stereo not given) (tested in a mixture with another compound)	112%	101%	145%	114%	96.6%	116%	96%	107%	115%	138%	115%	–	79.9%	80.3%	92.2%	95.6%	–	82%	76.9%	–
COc1c(O)cc2oc3cc(O)c(CC=C(C)C)c(O)c3c(=O)c2c1C/C=C(\C)CCC=C(C)C	33.5%	105%	90.1%	41.2%	33.6%	–	30.2%	81.7%	81.1%	127%	5.81% (active)	-22.5% (active)	64.7%	93.2%	52%	73%	45.1%	27.2%	87.2%	103%
CN(C)c1ccc(/C=C\c2ccnc3ccccc23)cc1	13.1%	39%	90.6%	82%	86.9%	-7.89% (active)	65.1%	81.2%	85.1%	84.8%	70.3%	–	92.1%	78.3%	83.9%	58.5%	–	26.8%	61.6%	80.9%
Nc1ccccc1-c1ccc([N+](=O)[O-])cc1	68.7%	87.6%	57%	53.1%	33.6%	–	46.7%	23.8%	59.3%	111%	67%	111%	49.4%	52.8%	44.7%	47.8%	63.3%	15.5%	44.2%	78.9%
COc1ccc(/C=N/NC(=O)c2ccc(S(C)(=O)=O)cc2)cc1OC	102%	93.5%	92.1%	97.2%	109%	84.4%	99.5%	107%	99.8%	107%	106%	104%	102%	105%	99.4%	102%	–	80.9%	100%	–
COc1ccc(/C=C2\NC(=S)NC2=O)cc1	113%	100%	95.2%	83.5%	104%	–	109%	88.2%	118%	77.5%	94.5%	126%	106%	98.3%	100%	93.5%	107%	117%	119%	106%
Cc1cc2c(cc1C)Nc1sc(NC(=O)CN3CCN(C)CC3)nc1C(=O)N2	102%	105%	105%	–	101%	86.3%	98.9%	112%	108%	109%	114%	–	103%	107%	103%	101%	100%	81.7%	109%	109%
CC(=O)c1ccc2c3c(n(C)c2c1)CCCC3	104%	33%	117%	–	84.9%	95.2%	92.7%	–	98.3%	118%	101%	112%	101%	98%	108%	105%	106%	–	97.7%	116%
